# From article PMC9911399, “Two distinct binding modes provide the RNA-binding protein RbFox with extraordinary sequence specificity”
# Residue numbers refer to the chain shown, from its start. Whole data set: some 16,000 sequences, median “ka relative to ugcaugu” near 0.0091, cut for the highest 2% near 0.032. This is one part of a sample in which the highest values are shown more often than they occur.
# T1: RBFOX1 RRM (Homo sapiens, UniProt Q9NWB1 109-208)
# T1 sequence: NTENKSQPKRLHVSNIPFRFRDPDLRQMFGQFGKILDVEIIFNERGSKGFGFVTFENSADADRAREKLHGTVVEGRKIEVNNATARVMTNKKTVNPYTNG
# B1: UAACCGC (DNA:RNA)
# RNA: GGGAGACCGGAAUUCAGAUUGUCCUAACCGCUUAAAUCCCGUCGUAGCCACCA
# DNA 1: CAATCTGAATTCCGGTCTCCC
# DNA 2: TGGTGGCTACGACGGGATT
# B2: CAACUUU (DNA:RNA)
# RNA: B1 RNA with U25C, C29U, G30U, C31U
# DNA 1: CAATCTGAATTCCGGTCTCCC
# DNA 2: TGGTGGCTACGACGGGATT
# B3: UUGCAAU (DNA:RNA)
# RNA: B1 RNA with A26U, A27G, C29A, G30A, C31U
# DNA 1: CAATCTGAATTCCGGTCTCCC
# DNA 2: TGGTGGCTACGACGGGATT
# B4: CACCGUG (DNA:RNA)
# RNA: B1 RNA with U25C, A27C, C29G, G30U, C31G
# DNA 1: CAATCTGAATTCCGGTCTCCC
# DNA 2: TGGTGGCTACGACGGGATT
# B5: AGUCCAG (DNA:RNA)
# RNA: B1 RNA with U25A, A26G, A27U, G30A, C31G
# DNA 1: CAATCTGAATTCCGGTCTCCC
# DNA 2: TGGTGGCTACGACGGGATT
# B6: AGGCAGA (DNA:RNA)
# RNA: B1 RNA with U25A, A26G, A27G, C29A, C31A
# DNA 1: CAATCTGAATTCCGGTCTCCC
# DNA 2: TGGTGGCTACGACGGGATT
# B7: AGAGAAG (DNA:RNA)
# RNA: B1 RNA with U25A, A26G, C28G, C29A, G30A, C31G
# DNA 1: CAATCTGAATTCCGGTCTCCC
# DNA 2: TGGTGGCTACGACGGGATT
# B8: GGAGUUU (DNA:RNA)
# RNA: B1 RNA with U25G, A26G, C28G, C29U, G30U, C31U
# DNA 1: CAATCTGAATTCCGGTCTCCC
# DNA 2: TGGTGGCTACGACGGGATT
# B9: GGGUUUU (DNA:RNA)
# RNA: GGGAGACCGGAAUUCAGAUUGUCCGGGUUUUUUAAAUCCCGUCGUAGCCACCA
# DNA 1: CAATCTGAATTCCGGTCTCCC
# DNA 2: TGGTGGCTACGACGGGATT
# B10: GGGGAGU (DNA:RNA)
# RNA: B9 RNA with U28G, U29A, U30G
# DNA 1: CAATCTGAATTCCGGTCTCCC
# DNA 2: TGGTGGCTACGACGGGATT
# B11: GUCCGGG (DNA:RNA)
# RNA: B1 RNA with U25G, A26U, A27C, C29G, C31G
# DNA 1: CAATCTGAATTCCGGTCTCCC
# DNA 2: TGGTGGCTACGACGGGATT
# B12: ACCGGGU (DNA:RNA)
# RNA: B9 RNA with G25A, G26C, G27C, U28G, U29G, U30G
# DNA 1: CAATCTGAATTCCGGTCTCCC
# DNA 2: TGGTGGCTACGACGGGATT
# B13: GUCGGGU (DNA:RNA)
# RNA: B9 RNA with G26U, G27C, U28G, U29G, U30G
# DNA 1: CAATCTGAATTCCGGTCTCCC
# DNA 2: TGGTGGCTACGACGGGATT
# B14: GGGAGUU (DNA:RNA)
# RNA: B9 RNA with U28A, U29G
# DNA 1: CAATCTGAATTCCGGTCTCCC
# DNA 2: TGGTGGCTACGACGGGATT
# B15: CGGGUUU (DNA:RNA)
# RNA: B9 RNA with G25C, U28G
# DNA 1: CAATCTGAATTCCGGTCTCCC
# DNA 2: TGGTGGCTACGACGGGATT
# B16: GGGUUUG (DNA:RNA)
# RNA: B9 RNA with U31G
# DNA 1: CAATCTGAATTCCGGTCTCCC
# DNA 2: TGGTGGCTACGACGGGATT
# B17: CCGGGUU (DNA:RNA)
# RNA: B9 RNA with G25C, G26C, U28G, U29G
# DNA 1: CAATCTGAATTCCGGTCTCCC
# DNA 2: TGGTGGCTACGACGGGATT
# B18: GGGUUGU (DNA:RNA)
# RNA: B9 RNA with U30G
# DNA 1: CAATCTGAATTCCGGTCTCCC
# DNA 2: TGGTGGCTACGACGGGATT
# B19: GUUUGGG (DNA:RNA)
# RNA: B9 RNA with G26U, G27U, U29G, U30G, U31G
# DNA 1: CAATCTGAATTCCGGTCTCCC
# DNA 2: TGGTGGCTACGACGGGATT
# B20: UAAUAUG (DNA:RNA)
# RNA: B1 RNA with C28U, C29A, G30U, C31G
# DNA 1: CAATCTGAATTCCGGTCTCCC
# DNA 2: TGGTGGCTACGACGGGATT
# Biological target: T1, RBFOX1 RRM
# Assay: EMSA; HiTS-Eq, 1 nM pool, 10 min; buffer printed only for the single-RNA assays: 10 mM Tris pH 7.5, 150 mM NaCl, 3.4 mM EDTA, 0.001% NP-40, 30 C
# Details: tags: His6 N-terminal (pET28a); label: 5' 32P
# Method in brief: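 Purified wild-type or mutant RbFox RRM at increasing concentrations was equilibrated with 1 nM of 5′-radiolabelled RNA carrying 7 randomized nucleotides for 10 min in 50 µL. Unbound RNA was separated by 8% native PAGE and sequenced. Relative association constants came from read-count changes of each RNA species compared with the control reaction, normalised to the cognate motif.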
row,Binder,binding signal
1,B1,0.0039 KA relative to UGCAUGU
2,B2,0.000994 KA relative to UGCAUGU
3,B3,0.0162 KA relative to UGCAUGU
4,B4,0.0057 KA relative to UGCAUGU
5,B5,0.00711 KA relative to UGCAUGU
6,B6,0.00971 KA relative to UGCAUGU
7,B7,0.00984 KA relative to UGCAUGU
8,B8,0.0247 KA relative to UGCAUGU
9,B9,0.0323 KA relative to UGCAUGU
10,B10,0.0316 KA relative to UGCAUGU
11,B11,0.00708 KA relative to UGCAUGU
12,B12,0.013 KA relative to UGCAUGU
13,B13,0.0137 KA relative to UGCAUGU
14,B14,0.0324 KA relative to UGCAUGU
15,B15,0.0393 KA relative to UGCAUGU
16,B16,0.0349 KA relative to UGCAUGU
17,B17,0.0196 KA relative to UGCAUGU
18,B18,0.0284 KA relative to UGCAUGU
19,B19,0.0128 KA relative to UGCAUGU
20,B20,0.0114 KA relative to UGCAUGU
